# An excerpt weighted towards active compounds, which were near 1.4% of everything screened.
# AID504770 = E. coli YBA685 growth inhibition, screen for V. cholerae RctB inhibitors; E. coli YBA685 rctB-dependent plasmid, OD600 growth, 3 h; stronger effect = lower value; z-score (concentration not given with the values); hit rate 0.27% among 130,000; AID 504770; in the data active means z-score below about -2, passing the limit was not always enough
# MenB inh = blocks the Mycobacterium tuberculosis MenB enzyme; MenB enzyme assay, absorbance read-out; hit rate 0.43% among 100,000; inhibition, % (test concentration not listed); in the data active means inhibition above about 21%, passing the limit was not always enough
# Mtb MbtI inh = blocks the Mycobacterium tuberculosis siderophore enzyme MbtI. P9WFX0. purified MbtI enzyme, fluorescence intensity read-out. inhibition, % (no concentration beside the values). hit rate 0.89% among 100,000. AID 493033; in the data active means inhibition mostly above about 56%, no sharp cut-off; inactive means mostly below about 77%
# Target sequence (P9WFX0 whole entry, looked up): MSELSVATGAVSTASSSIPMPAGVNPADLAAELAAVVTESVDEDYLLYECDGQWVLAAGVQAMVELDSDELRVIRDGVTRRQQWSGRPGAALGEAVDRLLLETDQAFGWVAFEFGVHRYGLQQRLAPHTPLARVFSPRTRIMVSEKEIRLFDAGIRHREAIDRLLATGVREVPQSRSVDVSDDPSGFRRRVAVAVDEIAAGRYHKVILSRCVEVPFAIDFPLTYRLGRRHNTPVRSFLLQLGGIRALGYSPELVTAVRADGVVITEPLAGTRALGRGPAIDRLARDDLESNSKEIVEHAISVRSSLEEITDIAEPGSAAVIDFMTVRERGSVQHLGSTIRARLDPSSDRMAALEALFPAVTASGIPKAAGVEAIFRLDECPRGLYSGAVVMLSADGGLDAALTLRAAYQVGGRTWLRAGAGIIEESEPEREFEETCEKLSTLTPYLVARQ
# Polio RdRp inh = poliovirus RNA polymerase inhibition; P03300; poliovirus polymerase elongation, fluorescence polarization; stronger effect = lower value; % elongation, % (compound at 16.7 µg/mL); hit rate 0.66% among 150,000; in the data active means % elongation below about 90%
# Active calls of the source: *; i = inactive; nt = no result given; ! = a repeat was not active.
SMILES,AID504770,MenB inh,Mtb MbtI inh,Polio RdRp inh
C=C(C)CN(CC)C(=O)CSc1nc2ncc(Cl)cc2[nH]1,0.25,-19,65,88*
Cn1nc(C(=O)NC(c2ccccc2)c2ccccc2)ccc1=O,0.1,-10,6,103
Cc1conc1NC(c1cccs1)c1ccc2cccnc2c1O (configuration not stated),1.1,-73,97*,118
CCOC(=O)c1c(NC=O)sc2c1CCCC2,-0.45,-65,-46,101
Cc1ccccc1OCCSc1nnc(-c2cccs2)o1,nt,nt,nt,109
Sc1ccc2c(c1)OCCCO2,-0.05,6,94*,98
CN1C(=O)NC(=O)/C(=C\C=C\c2ccco2)C1=O,-0.15,-268,21,105
O=C(Cn1nc(-c2cccc(-n3cccc3)c2)oc1=O)N1CCCCC1,-0.15,11,-1,102
Cc1cc(N2CCCCC2)nc2ccc(NC(=O)CCC(=O)NCc3ccco3)cc12,1.8,nt,nt,nt
COC(=O)C1=C(C)NC(C)=C(C(=O)OC)C1c1ccccc1[N+](=O)[O-],0.75,-4,79*!,101
Cc1[nH]c2ccccc2c(=O)c1Br,0.35,-6,5,102
Cc1ccc(/C=C2/C=CC(=O)O2)o1,-1.5,-313,nt,81*
C=CCn1c(C)cc(C(=O)CSC2=Nc3ccccc3C3CC=NN23)c1C (configuration not stated),-0.5,55*,4,102
Cc1cccc(C)c1OCc1nc2c3cnn(-c4ccccc4Br)c3ncn2n1,nt,nt,nt,111
CCCNC(=O)CSc1n[nH]c(=S)s1,0.95,-23,57*,101
CC1=NN(C(=O)c2cccs2)C(O)(C(F)(F)F)C1 (configuration not stated),-0.6,4,0,102
CC(C)C(=O)Nc1cccc2nsnc12,-1.8,1,nt,103
S=C(SCc1ncon1)N1CCOCC1,-0.75,-5,92*,96
O=C1C2CN3CN(C2)CC1(c1ccccc1)C3,0.25,34*,4,99
CC(=O)OCC(=O)Nc1ccccc1,1.6,-30,-8,3.0*
COC(=O)/C=C1/OC(c2ccc(Cl)cc2)=CC1=O,-0.75,-58,100*,108
Cc1ccc(NC(=O)Sc2ccc(Cl)cc2)cc1,0.45,-13,57*,96
O=C1NC(=S)NC(=O)C1=C/C=C/c1ccco1,0.8,-44,62,72*
COc1ccc(C)cc1NC(=O)CN(C)Cc1nc2ccccc2c(=O)[nH]1,-0.15,-38,10,89*
COc1ccc(N2C(=O)Cc3ccccc3C2=O)cc1,0.3,nt,nt,nt
SMILES,AID504770,MenB inh,Mtb MbtI inh,Polio RdRp inh
O=C(CSc1nnc(-c2cccs2)o1)Oc1ccccc1,nt,nt,nt,94
COc1cccc(NC(=O)Cn2ccc3c(OC)cccc3c2=O)c1,-0.25,-4,54,102
S=c1[nH]nc(NCCCN2CCOCC2)s1,-0.6,-19,97*,96
CC1(C)CC(=O)c2sc(NC(=O)c3cc(=O)c4ccccc4o3)nc2C1,-0.45,nt,nt,nt
Cc1cc(C)cc(OC(=O)c2cccnc2)c1,1.2,0,7,99
Cc1ccc(-c2csc(Nc3ccc(C(=O)O)cc3)n2)c(C)c1,0.3,-20,nt,90*
NC(=S)c1cccc(Oc2ccccc2)c1,2,-69,30,87*
COc1cc2c(cc1OC)CN(c1ccc3ccccc3n1)CC2,-0.15,-5,-27,89*
Cc1[nH]c(SCC(=O)N2CCN(CC3CCCO3)CC2)nc1Cc1ccccc1 (configuration not stated),-0.05,-19,0,100
Cc1c(-c2ccccc2)nc2ccccc2c1C(=O)O,1.2,34*,-3,103
Cc1cccc(-c2nsc(SCC(=O)N3CCCCC3)n2)c1,0,6,49,102
O=C(Nc1cccc(F)c1)[C@H](CSCc1ccccc1)N1Cc2ccccc2C1=O,nt,nt,nt,84*
CCOC(=O)c1cnc2ccccn2c1=O,1.1,11,105,103
C=CCNC(=S)Nc1ccccc1,-0.4,-19,0,101
Cn1nc(C2CC2)cc1NC(=O)Nc1csc2ccccc12,-1,-8,-7,102
NC(=O)CN(C1CCCCC1)S(=O)(=O)c1ccc(Br)cc1,-0.2,41*,i,99
O=C(CSc1nc2ccccc2s1)N1CCc2ccccc2C1,-0.7,nt,1,102
COc1cc(SC)ccc1C(=O)Nc1ccc(S(=O)(=O)N(C)C)cc1,0.2,11,0,102
CCOC(=O)Cc1c[nH]c2ccccc12,1.1,6,-16,100
O=C1c2ccccc2CCc2sccc21,1.7,-23,8,101
CCCNC(=O)CSc1nnc(C)o1,-0.5,-9,12,101
CCc1ccc(Nc2ncnc3sc4c(c23)CCCC4)cc1,nt,nt,nt,103
O=C(O)CCCC(=O)c1ccccc1,0.25,-12,4,96
CCC(=O)C1(Sc2nc3ccccc3[nH]2)CC(C)(C)OC1=O (configuration not stated),-0.4,-10,102*,102
CSc1ccc(CCNC(=O)CCc2c(C)nc3c4cccnc4nn3c2C)cc1,nt,nt,nt,14*
SMILES,AID504770,MenB inh,Mtb MbtI inh,Polio RdRp inh
O=C1NC(=S)NC(=O)C1C1CCCCC1,-0.8,-32,12,104
O=C(NC1(O)C(=O)c2ccccc2C1=O)c1ccc(C(F)(F)F)cc1,-0.35,1,-2,9.0*
Cc1cc(Br)cc(C)c1OCCCN(C)C,0.5,-1,-4,88*
O=C(NC(=S)Nc1ncccn1)c1cccs1,-0.15,-15,1,104
CCN(CC)Cc1cc(O)c(CN(CC)CC)cc1O,0.35,nt,94*,98
Cc1nc(CSc2nncs2)cs1,-0.3,-40,80*,83*
S=c1[nH]c2ccccc2n1CCOc1ccccc1,0.2,-72,95*,99
CC(C)c1ccc(NC(=S)Sc2ccc(F)cc2F)cc1,-0.85,-12,65*,97
COC(=O)CCC(=O)c1ccc(Cc2ccc(C(=O)CCC(=O)OC)s2)s1,-0.4,-15,11,98
Cc1sc2nc(-c3ccccc3O)[nH]c(=O)c2c1C,-0.55,-11,nt,75*
CCSc1ccccc1C(=O)NCCCn1ccnc1,0.6,40*,18,102
CC1=C(c2ccc(Cl)cc2)S(=O)(=O)N=C1N1CCC(C(=O)NCc2ccccc2F)CC1,nt,nt,nt,101
CC(=O)n1c2ccccc2c2nc(N)sc21,-1.9,-8,52,81*
NC(=O)/C=C/C(=O)Nc1ccccc1Cl,0.25,-60,100*,101
CCOC(=O)c1sc(N)c(C(=O)OCC)c1C,0.5,-5,nt,79*
CC1(C)CC2CC(C)(CN2C2=CC3=CC(=C(C#N)C#N)CCC3CC2)C1 (configuration not stated),-0.25,-1,4,45

# Bioassay records: PubChem BioAssay, ICCB-Longwood Screening Facility, Harvard Medical School
